Measurements from PubChem BioAssay AID1159580 (chemical genetic matrix, 2015).
The whole screen tested about 5,500 compounds, of which about 2,000 (36%) were called active. Inconclusive results (about 18%) are left out. Rule as the data show it: active = normalized growth mostly below about 0.91 (no sharp cut-off); inconclusive = no clear call, values can overlap the other calls; inactive = mostly above about 0.92. The list shows a part of the results.

Assay: chemical genetic growth profiling, strain panel (AID 1159580);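 also: tested at 20 µM; growth read once vehicle control cultures reached saturation at 30 °C; 1 = growth at the plate median or of vehicle wells; lower values mean less growth of the strain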
Settings: growth OD
[1] = S. cerevisiae deletion strains, locus YAL013W, strain DEP1, hits give low values
[2] = S. cerevisiae deletion strains, locus YDR150W, strain NUM1, hits give low values
[3] = S. cerevisiae deletion strains, locus YGR078C, strain PAC10, hits give low values
[4] = S. cerevisiae deletion strains, locus YNL322C, strain KRE1, hits give low values
[5] = S. cerevisiae deletion strains, locus YPL055C, strain LGE1, hits give low values
[6] = S. cerevisiae deletion strains, locus YAL040C, strain CLN3, hits give low values
[7] = S. cerevisiae deletion strains, locus YCL061C, strain MRC1 (second series), hits give low values
[8] = S. cerevisiae deletion strains, locus YDR363W, strain ESC2, hits give low values
[9] = S. cerevisiae deletion strains, locus YER002W, strain NOP16, hits give low values
[10] = S. cerevisiae deletion strains, locus YNL128W, strain TEP1, hits give low values
[11] = S. cerevisiae deletion strains, locus YNL175C, strain NOP13, hits give low values
[12] = S. cerevisiae deletion strains, locus YNL197C, strain WHI3, hits give low values
[13] = S. cerevisiae deletion strains, locus YNL224C, strain SQS1, hits give low values
[14] = S. cerevisiae deletion strains, locus YOR083W, strain WHI5 (second series), hits give low values

Measured: normalized growth

c1ccc(-c2csc(-c3cccnc3)n2)cc1
inactive: S. cerevisiae deletion strains, locus YDL101C, strain DUN1, hits give low values 0.912 | S. cerevisiae deletion strains, locus YDL134C, strain PPH21, hits give low values 0.954 | [2] 0.946 | S. cerevisiae deletion strains, locus YHR087W, strain rtc3, hits give low values 0.938 | S. cerevisiae deletion strains, locus YJR043C, strain POL32, hits give low values 0.935 | S. cerevisiae strains, strain wild type, hits give low values 0.949
active: [1] 0.872 | S. cerevisiae deletion strains, locus YBR229C, strain ROT2, hits give low values 0.886 | S. cerevisiae deletion strains, locus YCL061C, strain MRC1, hits give low values 0.853 | S. cerevisiae deletion strains, locus YEL061C, strain CIN8, hits give low values 0.793 | [3] 0.9 | S. cerevisiae deletion strains, locus YHR030C, strain SLT2, hits give low values 0.132 | S. cerevisiae deletion strains, locus YJR075W, strain HOC1, hits give low values 0.855 | S. cerevisiae deletion strains, locus YKL190W, strain CNB1, hits give low values 0.853 | S. cerevisiae deletion strains, locus YLR039C, strain RIC1, hits give low values 0.557 | S. cerevisiae deletion strains, locus YLR058C, strain SHM2 (second series), hits give low values 0.908 | S. cerevisiae deletion strains, locus YLR085C, strain ARP6, hits give low values 0.275 | S. cerevisiae deletion strains, locus YLR262C, strain YPT6, hits give low values 0.432 | S. cerevisiae deletion strains, locus YML094W, strain GIM5, hits give low values 0.772 | S. cerevisiae deletion strains, locus YMR219W, strain ESC1, hits give low values 0.892 | S. cerevisiae deletion strains, locus YMR263W, strain SAP30, hits give low values 0.873 | S. cerevisiae deletion strains, locus YNL153C, strain GIM3, hits give low values 0.887 | S. cerevisiae deletion strains, locus YNL298W, strain CLA4 (second series), hits give low values 0.74 | [4] 0.94 | S. cerevisiae deletion strains, locus YNR030W, strain Alg12, hits give low values 0.857 | [5] 0.717 | S. cerevisiae deletion strains, locus YPL241C, strain CIN2, hits give low values 0.855 | S. cerevisiae deletion strains, locus YPR135W, strain CTF4, hits give low values 0.377

CNc1ccc2oc(C[C@H]3O[C@@]4(CC[C@H]3C)O[C@H]([C@H](C)C(=O)c3ccc[nH]3)[C@H](C)C[C@H]4C)nc2c1C(=O)O
active: [11] 0.907 | [12] 0.853
inactive: [1] 0.976 | [6] 0.929 | [7] 0.951 | [8] 0.928 | [9] 0.997 | [10] 0.98 | [13] 0.924 | [14] 0.906

CCCCCC(O)c1cccc(OCc2ccc3ccccc3n2)c1 (centres undefined)
inactive: [1] 0.958 | [6] 0.958 | [7] 0.984 | [2] 1 | [8] 0.976 | [9] 1.01 | [3] 0.982 | S. cerevisiae deletion strains, locus YGR229C, strain SMI1, hits give low values 0.942 | S. cerevisiae deletion strains, locus YMR307W, strain GAS1, hits give low values 0.996 | [10] 1 | [11] 0.995 | [12] 0.995 | [13] 0.99 | [4] 0.972 | [14] 0.873 | [5] 0.973
